# Measurements published in PubChem BioAssay (Tox21).
# Inconclusive results are not listed. A call without a number means that no potency is given here. Unmarked numbers belong to inactive results. Active and inactive are the calls of the source. Calls come from the whole dose curve; as a rule, active = well fitted curve in the direction sought with a large enough effect in the repeat runs; inconclusive = weak or mixed curves; inactive = no such curve, though single readings can be large; an effect the other way counts as inactive or inconclusive.
# Legend:
# [1] = A CellTox Green Cytotoxicity Assay to monitor cytotoxicity in HepG2 cells - 32 hour (AID 1224883); note: nearly all actives have a fitted effect of over 50% in size; note: potency is the fitted concentration of half-maximal effect
# Summary of the method: (§1)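 Fluorescent DNA-binding dye, 600 HepG2 cells/well, 5 h preincubation then compound in DMSO; same plates read at 0–40 h, 37 C.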
# [2] = A CellTox Green Cytotoxicity Assay to monitor cytotoxicity in HEK293 cells - 8 hour (AID 1224884); note: nearly all actives have a fitted effect of over 35% in size
# Summary of the method: (§2)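 Homogeneous no-lysis format: HEK293 cell suspension mixed with CellTox Green reagent, seeded, incubated 5 h at 37 C/5% CO2, then dosed by pintool with compound in DMSO.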
# [3] = qHTS RealTime-Glo MT Cell Viability Assay in HepG2 cells - 16 hour (AID 1224885); note: nearly all actives have a fitted effect of over 50% in size; note: potency is the fitted concentration of half-maximal effect
# Summary of the method: (§3)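 HepG2 cells were seeded at 600 cells/well together with NanoLuc luciferase and a cell-permeant prosubstrate, preincubated 5 h at 37 C/5% CO2, then pin-dosed with compounds in DMSO. Nonlytic luminescence from viable cells was read at each time point.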
# [4] = qHTS RealTime-Glo MT Cell Viability Assay in HEK293 cells - 24 hour (AID 1224886); note: nearly all actives have a fitted effect of over 50% in size; note: potency is the fitted concentration of half-maximal effect; for activity change, negative = cytotoxicity: top concentration of the series differs between compounds
# Summary of the method: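 HEK293 cells were seeded at 600 cells/well together with NanoLuc luciferase and cell-permeant prosubstrate, preincubated 5 h at 37 C/5% CO2, then given compound in DMSO by pintool. Luminescence from viable-cell prosubstrate reduction was read repeatedly over 40 h.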
# [5] = qHTS RealTime-Glo MT Cell Viability Assay in HEK293 cells - 8 hour (AID 1224887); note: nearly all actives have a fitted effect of over 50% in size; note: potency is the fitted concentration of half-maximal effect; for activity change, negative = cytotoxicity: top concentration of the series differs between compounds
# Summary of the method: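 Measured as luminescence from the same continuously cultured HEK293 wells at successive time points (0, 8, 16, 24, 32, 40 h) after compound addition. Reagent present from seeding; dosing at 5 h; incubation 37 C.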
# [6] = A CellTox Green Cytotoxicity Assay to monitor cytotoxicity in HEK293 cells - 16 hour (AID 1224888); note: nearly all actives have a fitted effect of over 35% in size; note: potency is the fitted concentration of half-maximal effect
# Summary of the method: as §2
# [7] = qHTS RealTime-Glo MT Cell Viability Assay in HepG2 cells - 0 hour (AID 1224889); note: nearly all actives have a fitted effect of over 50% in size
# Summary of the method: as §3
# [8] = qHTS assay to identify small molecule antagonists of the estrogen receptor alpha (ER-alpha) signaling pathway using the BG1 cell line in the presence of 0.1 nM 17-beta-estradiol - cell viability counter screen (AID 1259241); note: nearly all actives have a fitted effect of over 40% in size
# Summary of the method: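 Cells were plated and left 24 hr, compounds in DMSO were pinned in, 17beta-estradiol was added to 0.1 nM final, and after 22 hr CellTiter-Fluor reagent was added for 30 min before fluorescence was read.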
# [9] = qHTS assay to identify small molecule antagonists of the androgen receptor (AR) signaling pathway using the MDA cell line in the presence of 0.5 nM R1881 - cell viability counter screen (AID 1259242); note: nearly all actives have a fitted effect of over 45% in size
# Summary of the method: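 Human breast carcinoma MDA-kb2 cells, cultured without CO2, receive compounds alongside 0.5 nM (final) R1881 agonist. After 16 hr at 37C, viability is taken as live-cell protease signal.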
# [10] = A CellTox Green Cytotoxicity Assay to monitor cytotoxicity in HepG2 cells - 8 hour (AID 1224890); note: nearly all actives have a fitted effect of over 45% in size
# Summary of the method: as §1
smiles,measurement,setting,value
CCCCCCS,Potency,[1],inactive
same,Potency,[2],inactive
same,Potency,[3],inactive
same,Potency,[4],inactive
same,Potency,[5],inactive
same,Potency,[6],inactive
same,Potency,[7],inactive
same,Potency,[8],inactive
same,Potency,[9],inactive
CCCCCCCCCCCCCCCCCO,cytotoxicity increase,[1],6.48% [at 15.8 µM]
same,cytotoxicity increase,[2],-22.7% [at 15.8 µM]
same,"activity change, negative = cytotoxic",[3],1.76% [at 15.8 µM]
same,"activity change, negative = cytotoxicity",[4],0.271% [at 15.8 µM]
same,"activity change, negative = cytotoxicity",[5],2.17% [at 15.8 µM]
same,activity change,[6],"-22.1% [at 15.8 µM, active compounds read high]"
same,"activity change, negative = cytotoxicity",[7],-0.0873% [at 15.8 µM]
same,"activity change, negative = cytotoxicity",[8],-2.67% [at 19 µM]
same,"viability change, negative = cytotoxic",[9],-1.99% [at 19 µM]
CCc1cccc(CC)c1N(COC)C(=O)CS(=O)(=O)O,Potency,[1],inactive
same,Potency,[2],inactive
same,Potency,[3],inactive
same,Potency,[4],inactive
same,Potency,[5],inactive
same,Potency,[6],inactive
same,Potency,[7],inactive
same,Potency,[10],inactive
same,Potency,[8],inactive
same,Potency,[9],inactive
CCCCCCCC(C)=O,Potency,[1],inactive
same,Potency,[2],inactive
same,Potency,[3],inactive
same,Potency,[4],inactive
same,Potency,[5],inactive
same,Potency,[6],inactive
same,Potency,[7],inactive
same,Potency,[10],inactive
same,Potency,[8],inactive
same,Potency,[9],inactive
CC(C)(c1cc(Br)c(O)c(Br)c1)c1cc(Br)c(O)c(Br)c1,Potency,[1],inactive
same,Potency,[2],inactive
same,Potency,[3],inactive
same,Potency,[4],inactive
same,Potency,[5],inactive
same,Potency,[6],inactive
same,Potency,[7],inactive
same,Potency,[8],inactive
CC(=O)O[C@@H]1C[C@@H]2CC[C@@]1(C)C2(C)C,Potency,[1],inactive
same,Potency,[2],inactive
same,Potency,[3],inactive
same,Potency,[4],inactive
same,Potency,[5],inactive
same,Potency,[6],inactive
same,Potency,[7],inactive
same,Potency,[10],inactive
same,Potency,[8],inactive
same,Potency,[9],inactive
SCCCCCCCCS,Potency,[1],19.5 µM (active)
same,Potency,[2],inactive
same,Potency,[3],inactive
same,Potency,[4],inactive
same,Potency,[5],inactive
same,Potency,[6],inactive
same,Potency,[7],inactive
same,Potency,[8],inactive
same,Potency,[9],inactive
COc1cccc(O)c1,Potency,[1],inactive
same,Potency,[2],inactive
same,Potency,[3],inactive
same,Potency,[4],inactive
same,Potency,[5],inactive
same,Potency,[6],inactive
same,Potency,[7],inactive
same,Potency,[8],inactive
same,Potency,[9],inactive
CCCCCCCC(=O)OCC,Potency,[1],inactive
same,Potency,[2],inactive
same,Potency,[3],inactive
same,Potency,[4],inactive
same,Potency,[5],inactive
same,Potency,[6],inactive
same,Potency,[7],inactive
same,Potency,[10],inactive
same,Potency,[8],inactive
same,Potency,[9],inactive
CCCCCCCOC(=O)c1ccccc1C(=O)OCCCCCCC,Potency,[1],inactive
same,Potency,[2],inactive
same,Potency,[3],inactive
same,Potency,[4],inactive
same,Potency,[5],inactive
same,Potency,[6],inactive
same,Potency,[7],inactive
same,Potency,[10],inactive
same,Potency,[8],inactive
same,Potency,[9],inactive
CC(NCCC(c1ccccc1)c1ccccc1)c1ccccc1 (stereo not given),Potency,[1],15.1 µM (active)
same,Potency,[2],inactive
same,Potency,[3],21.3 µM (active)
same,Potency,[4],19 µM (active)
same,Potency,[5],21.3 µM (active)
same,Potency,[6],21.3 µM (active)
same,Potency,[7],inactive
same,Potency,[8],inactive
c1cc[nH]c1,Potency,[1],inactive
same,Potency,[2],inactive
same,Potency,[3],inactive
same,Potency,[4],inactive
same,Potency,[5],inactive
same,Potency,[6],inactive
same,Potency,[7],inactive
same,Potency,[10],inactive
same,Potency,[8],inactive
same,Potency,[9],inactive
CCCCNc1c(C(=O)OCC)c(C)nc2c1cnn2CC,Potency,[1],inactive
same,Potency,[2],inactive
same,Potency,[3],inactive
same,Potency,[4],12 µM (active)
same,Potency,[5],13.4 µM (active)
same,Potency,[6],inactive
same,Potency,[7],inactive
same,Potency,[8],inactive
same,Potency,[9],inactive
O=Cc1ccc(F)cc1,Potency,[1],inactive
same,Potency,[2],inactive
same,Potency,[3],inactive
same,Potency,[4],inactive
same,Potency,[5],inactive
same,Potency,[6],inactive
same,Potency,[7],inactive
same,Potency,[8],inactive
same,Potency,[9],inactive
CC1CCCCC1,Potency,[1],inactive
same,Potency,[2],inactive
same,Potency,[3],inactive
same,Potency,[4],inactive
same,Potency,[5],inactive
same,Potency,[6],inactive
same,Potency,[7],inactive
same,Potency,[8],inactive
same,Potency,[9],inactive
CCc1ccc(C)nc1,Potency,[1],inactive
same,Potency,[2],inactive
same,Potency,[3],inactive
same,Potency,[4],inactive
same,Potency,[5],inactive
same,Potency,[6],inactive
same,Potency,[7],inactive
same,Potency,[8],inactive
same,Potency,[9],inactive
CCCCCCCCCCc1ccccc1,Potency,[1],inactive
same,Potency,[2],inactive
same,Potency,[3],inactive
same,Potency,[4],inactive
same,Potency,[5],inactive
same,Potency,[6],inactive
same,Potency,[7],inactive
same,Potency,[8],inactive
same,Potency,[9],inactive
COc1ccccc1C=O,Potency,[1],inactive
same,Potency,[2],inactive
same,Potency,[3],inactive
same,Potency,[4],inactive
same,Potency,[5],inactive
same,Potency,[6],inactive
same,Potency,[7],inactive
same,Potency,[8],inactive
same,Potency,[9],inactive
CCO[Si](C)(C)OCC,Potency,[1],inactive
same,Potency,[2],inactive
same,Potency,[3],inactive
same,Potency,[4],inactive
same,Potency,[5],inactive
same,Potency,[6],inactive
same,Potency,[7],inactive
same,Potency,[10],inactive
same,Potency,[8],inactive
same,Potency,[9],inactive
CC1(C)C(=O)N(Br)C(=O)N1Br,Potency,[1],inactive
same,Potency,[2],inactive
same,Potency,[3],inactive
same,Potency,[4],inactive
same,Potency,[5],inactive
same,Potency,[6],inactive
same,Potency,[7],inactive
same,Potency,[10],inactive
same,Potency,[8],inactive
same,Potency,[9],inactive
CN(C)CCOC(c1ccccc1)c1ccccc1 (tested in a mixture with another compound),Potency,[1],inactive
same,Potency,[2],inactive
same,Potency,[3],inactive
same,Potency,[4],inactive
same,Potency,[5],inactive
same,Potency,[6],inactive
same,Potency,[7],inactive
same,Potency,[10],inactive
same,Potency,[9],inactive
C=CC(=C)CCC=C(C)C,Potency,[1],inactive
same,Potency,[2],inactive
same,Potency,[3],inactive
same,Potency,[4],inactive
same,Potency,[5],inactive
same,Potency,[6],inactive
same,Potency,[7],inactive
same,Potency,[10],inactive
same,Potency,[8],inactive
same,Potency,[9],inactive
